Laboratory results published in PubChem BioAssay.
Active and inactive are the calls of the source.

Assays:
[1] = optical density shifts of acrAB sulA E. coli – strain DRC41, OD650, 48 h, E. coli filamentation inducer project, primary screen (AID 1152); conditions: higher = more signal, called active from +8 up or from −8 down;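 also: E. coli MC1000 strain DRC41 lacking acrAB efflux pump and sulA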
[2] = probe aLefty1 binding on compound microarray – biochemical, small-molecule microarray, 635/667 nm fluorescence, primary screen (AID 1153); conditions: higher = more signal;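 also: score merges spot fluorescence with signal-to-noise ratio from the scanned slide images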
[3] = plasmodial surface anion channel blockers, osmotic lysis – cell-based, P. falciparum Indochina, OD700, 1 h, primary screen (AID 1154); conditions: P. falciparum Indochina infected RBC osmotic lysis, higher = more signal, called active from +8 up or from −8 down
[4] = plasmodial surface anion channel blockers, osmotic lysis – cell-based, P. falciparum Indochina, OD700, 2 h, primary screen (AID 1155);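 also: lysis reports solute entry through the parasite surface anion channel PSAC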; conditions: P. falciparum Indochina infected erythrocytes, higher = more signal, called active from +8 up or from −8 down
[5] = changes in parasitized red cell lysis, either direction – P. falciparum Indochina, OD700, 3 h, PSAC antagonist project, primary screen (AID 1156); conditions: P. falciparum-infected erythrocytes, osmotic lysis, higher = more signal, called active from +8 up or from −8 down
[6] = plasmodial surface anion channel blockers, osmotic lysis – cell-based, P. falciparum Indochina, OD700, 18 h, primary screen (AID 1157); conditions: P. falciparum Indochina infected erythrocytes, osmotic lysis OD700, 18 h; higher = more signal, called active from +8 up or from −8 down
[7] = S6 kinase pathway phospho-S6 level changes – cell-based, A549, cytoblot, luminescence, serum-stimulated, primary screen (AID 1158); conditions: 5 h, higher = more signal;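 also: serum-stimulated A549 lung adenocarcinoma cells; signal is phosphorylated S6 detected by cytoblot immunostaining with HRP secondary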
[8] = biological target: NADPH oxidase 2 (Homo sapiens) (UniProt P04839); assay: compounds shifting NOX2 Amplex Red fluorescence – cell-based, HEK293-NOX2, PMA-stimulated, NOX inhibitor project, primary screen (AID 1159); conditions: 45 min, higher = more signal, called active from +8 up or from −8 down; also: test concentration not given here
NADPH oxidase 2 (Homo sapiens), sequence (P04839 whole entry, looked up): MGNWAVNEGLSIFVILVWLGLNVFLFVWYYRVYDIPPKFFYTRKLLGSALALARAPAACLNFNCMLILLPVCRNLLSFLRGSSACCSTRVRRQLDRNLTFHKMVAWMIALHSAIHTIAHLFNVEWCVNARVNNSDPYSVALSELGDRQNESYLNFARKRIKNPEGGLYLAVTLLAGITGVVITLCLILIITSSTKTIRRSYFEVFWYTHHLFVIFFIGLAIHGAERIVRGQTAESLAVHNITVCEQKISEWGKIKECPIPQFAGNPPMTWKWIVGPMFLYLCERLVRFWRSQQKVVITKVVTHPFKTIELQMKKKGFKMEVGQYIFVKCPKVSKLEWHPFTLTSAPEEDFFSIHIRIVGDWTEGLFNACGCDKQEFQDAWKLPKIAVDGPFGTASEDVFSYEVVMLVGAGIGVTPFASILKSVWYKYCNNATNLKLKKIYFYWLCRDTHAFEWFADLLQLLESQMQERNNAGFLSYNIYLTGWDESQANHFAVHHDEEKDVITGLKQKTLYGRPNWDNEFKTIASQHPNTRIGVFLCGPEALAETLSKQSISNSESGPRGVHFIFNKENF

[9] = biological target: NADPH oxidase 4 (Homo sapiens) (UniProt Q9NPH5); assay: compounds shifting NOX4 Amplex Red fluorescence – cell-based, HEK293-NOX4, tetracycline-induced, NOX inhibitor project, primary screen (AID 1160); conditions: HEK293-NOX4, Amplex Red H2O2 fluorescence, 45 min; higher = more signal, called active from +8 up or from −8 down
NADPH oxidase 4 (Homo sapiens), sequence (Q9NPH5 whole entry, looked up): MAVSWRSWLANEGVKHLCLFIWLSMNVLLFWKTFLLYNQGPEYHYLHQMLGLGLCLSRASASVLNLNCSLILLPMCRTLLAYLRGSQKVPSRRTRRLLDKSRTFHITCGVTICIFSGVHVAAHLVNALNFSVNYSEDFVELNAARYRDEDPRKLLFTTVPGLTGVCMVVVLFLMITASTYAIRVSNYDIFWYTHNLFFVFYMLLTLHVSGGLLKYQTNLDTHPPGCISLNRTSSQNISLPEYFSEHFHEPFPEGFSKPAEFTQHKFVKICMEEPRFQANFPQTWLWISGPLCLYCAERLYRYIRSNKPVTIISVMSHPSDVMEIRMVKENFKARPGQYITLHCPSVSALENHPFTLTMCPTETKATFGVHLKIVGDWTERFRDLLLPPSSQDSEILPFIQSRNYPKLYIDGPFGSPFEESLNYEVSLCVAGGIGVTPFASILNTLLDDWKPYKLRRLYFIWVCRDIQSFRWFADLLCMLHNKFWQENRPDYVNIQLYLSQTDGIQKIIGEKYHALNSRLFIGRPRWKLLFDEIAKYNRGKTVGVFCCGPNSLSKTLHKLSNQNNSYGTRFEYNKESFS

[10] = biological target: NADPH oxidase 5 (Homo sapiens) (UniProt Q96PH1); assay: compounds shifting NOX5 Amplex Red fluorescence – cell-based, HEK293-NOX5, NOX inhibitor project, primary screen (AID 1161); conditions: HEK293-NOX5, ionomycin, 45 min, higher = more signal
NADPH oxidase 5 (Homo sapiens), sequence (Q96PH1 whole entry, looked up): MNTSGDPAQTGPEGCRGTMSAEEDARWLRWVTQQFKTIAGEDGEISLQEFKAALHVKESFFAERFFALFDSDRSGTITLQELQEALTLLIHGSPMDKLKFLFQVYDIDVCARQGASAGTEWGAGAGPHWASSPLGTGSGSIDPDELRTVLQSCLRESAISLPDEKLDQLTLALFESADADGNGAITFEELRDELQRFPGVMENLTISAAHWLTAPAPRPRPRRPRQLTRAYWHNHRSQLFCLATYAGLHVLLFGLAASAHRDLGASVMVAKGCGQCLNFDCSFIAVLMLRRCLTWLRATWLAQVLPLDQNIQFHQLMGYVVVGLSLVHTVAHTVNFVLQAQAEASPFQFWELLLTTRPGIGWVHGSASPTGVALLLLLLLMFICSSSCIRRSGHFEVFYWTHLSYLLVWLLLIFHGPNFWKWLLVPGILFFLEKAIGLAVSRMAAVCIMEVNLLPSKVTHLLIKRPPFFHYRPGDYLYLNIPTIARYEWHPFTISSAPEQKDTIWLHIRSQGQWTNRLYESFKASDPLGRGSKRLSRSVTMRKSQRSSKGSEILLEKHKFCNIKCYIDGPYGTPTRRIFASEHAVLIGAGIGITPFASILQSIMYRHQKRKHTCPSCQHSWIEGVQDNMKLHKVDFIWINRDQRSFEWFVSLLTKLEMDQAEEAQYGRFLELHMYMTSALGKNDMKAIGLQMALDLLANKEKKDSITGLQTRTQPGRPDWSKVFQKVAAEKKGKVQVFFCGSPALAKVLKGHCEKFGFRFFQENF

[11] = compound effects on lung adenocarcinoma cell viability – A549, calcein-AM fluorescence, 48 h, basal, profiling panel (AID 1162); conditions: higher = more signal; also: test concentration not given here
[12] = compound effects on differentiated 3T3-L1 adipocyte viability – cell-based, 3T3-L1 adipocytes, calcein-AM fluorescence, 48 h, basal, profiling panel (AID 1163); conditions: 3T3-L1 adipocytes viability, higher = more signal; also: test concentration not given here
[13] = compound effects on hepatocellular carcinoma cell viability – HepG2, calcein-AM fluorescence, 48 h, basal, profiling panel (AID 1164); conditions: higher = more signal; also: test concentration not given here
[14] = compound effects on multiple myeloma cell viability – MM1S, calcein-AM fluorescence, 48 h, basal, profiling panel (AID 1165); conditions: higher = more signal; also: test concentration not given here
[15] = calcein-AM signal in unstimulated myeloma cells – cell-based, calcein-AM fluorescence, 48 h, PK04 Diversity Set, profiling panel (AID 1166); conditions: RPMI8226 myeloma viability, higher = more signal;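 also: cells grown under basal conditions without added stimulus; test concentration not given here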
[16] = JC-1 mitochondrial signal, unstimulated HepG2 cells – cell-based, JC-1 fluorescence, 24 h, 100 nL compound, profiling panel (AID 1167); conditions: HepG2 mitochondrial potential, higher = more signal; also: test concentration not given here
[17] = JC-1 mitochondrial signal, unstimulated adipocytes – cell-based, JC-1 fluorescence, 3T3-L1 adipocytes, 24 h, 100 nL compound, profiling panel (AID 1168); conditions: JC-1 mitochondrial fluorescence, higher = more signal, called active from +8 up or from −8 down; also: test concentration not given here
[18] = JC-1 mitochondrial signal, unstimulated myeloma cells – cell-based, JC-1 fluorescence, RPMI8226, 24 h, 100 nL compound, profiling panel (AID 1169); conditions: JC-1 mitochondrial potential fluorescence, higher = more signal; also: test concentration not given here
[19] = JC-1 mitochondrial signal, unstimulated MM1S myeloma – cell-based, JC-1 fluorescence, 24 h, 100 nL compound, profiling panel (AID 1170); conditions: MM1S mitochondrial potential, higher = more signal; also: test concentration not given here
[20] = resazurin metabolic signal in A549 cells – cell-based, resazurin fluorescence, 24 h, PK04 Diversity Set, profiling panel (AID 1171); conditions: A549 viability, higher = more signal, called active from +8 up or from −8 down; also: test concentration not given here

Row | SMILES | z-score [1] | composite z-score [2] | z-score [3] | z-score [4] | z-score [5] | z-score [6] | z-score [7] | z-score [8] | z-score [9] | z-score [10] | z-score [11] | z-score [12] | z-score [13] | z-score [14] | z-score [15] | z-score [16] | z-score [17] | z-score [18] | z-score [19] | z-score [20]
1 | COCCCNC(=O)[C@]1(CCC(=O)OC(C)(C)C)N=C(c2ccc(OCCCO)cc2)O[C@@H]1c1ccccc1N=[N+]=[N-] | 0.734 (inactive) | 0.483 | 32.7 (active) | 29.9 (active) | 4.05 (inactive) | 7.68 (inactive) | 0.0838 | -2.44 (inactive) | 1.59 (inactive) | -2.19 | -0.771 | 0.463 | -0.0574 | -0.744 | -0.387 | 1.75 | 3.61 (inactive) | -0.69 | -0.984 | 0.576 (inactive)
2 | COCC(=C=CC[C@@H](O)c1ccccc1OCCO)CCO | 0.825 (inactive) | -0.0501 | 2.69 (inactive) | -0.0233 (inactive) | 0.454 (inactive) | 0.16 (inactive) | 0.613 | 1.64 (inactive) | 0.992 (inactive) | -0.132 | 1.31 | 0.177 | 0.792 | 0.699 | 0.551 | 0.429 | 0.432 (inactive) | -0.631 | 0.918 | 0.675 (inactive)
3 | COCCOC(=O)N1C(=O)[C@@]2(c3cc(C#CC4(O)CCCCCC4)ccc31)[C@H](C(=O)N1CCN(c3ncccn3)CC1)[C@H]1C(=O)O[C@H](c3ccccc3)[C@H](c3ccccc3)N1[C@@H]2c1ccc(OCCO)cc1 | 1.74 (inactive) | 0.485 | 11.7 (active) | 2.25 (inactive) | 1.35 (inactive) | 1.19 (inactive) | 0.372 | 1.69 (inactive) | -0.754 (inactive) | 1.24 | 0.514 | 1.48 | -0.118 | 0.0759 | -1.9 | -0.866 | -0.224 (inactive) | -0.479 | -0.653 | -0.49 (inactive)
4 | O=C1[C@H]2[C@H]3[C@H](O)[C@H](O)CC(=NOC[C@@H](O)COCc4ccco4)[C@@H]3CC[C@H]2C(=O)N1c1ccc(F)cc1F | -0.0233 (inactive) | -0.639 | 2.3 (inactive) | 0.537 (inactive) | 1.67 (inactive) | 0.405 (inactive) | -0.51 | -1.37 (inactive) | 0.523 (inactive) | -0.579 | -0.2 | 0.165 | -1.22 | 0.136 | -1.11 | 0.42 | -0.116 (inactive) | -0.0126 | -0.221 | 0.24 (inactive)
5 | O=C1[C@H]2[C@H]3[C@H](O)[C@H](O)CC(=NOC[C@@H](O)COCc4ccco4)[C@H]3CC[C@H]2C(=O)N1C1CCCCC1 | -0.708 (inactive) | 0.0245 | 1.6 (inactive) | -1.23 (inactive) | 0.786 (inactive) | -2.32 (inactive) | 0.988 | -2.55 (inactive) | -0.583 (inactive) | -1.66 | -1.03 | 0.979 | 0.187 | 0.29 | -1.01 | -0.322 | -0.236 (inactive) | -1.02 | -0.611 | -0.381 (inactive)
6 | O=C1CCCC2OC12C(O)CCc1ccccc1 (stereo not given) | 0.508 (inactive) | -0.541 | -0.272 (inactive) | -0.521 (inactive) | -0.0749 (inactive) | -0.169 (inactive) | 0.172 | 0.504 (inactive) | -0.142 (inactive) | 0.0429 | -0.202 | -0.0344 | -0.229 | 0.561 | -0.908 | 0.287 | 0.279 (inactive) | -0.278 | 0.353 | -0.81 (inactive)
7 | C#CCCCON=C1C[C@@H](O)[C@@H](O)[C@@H]2[C@@H]3C(=O)N(c4cccc(Oc5ccccc5)c4)C(=O)[C@@H]3CC[C@@H]12 | -0.164 (inactive) | -0.0929 | 2.87 (inactive) | 1.29 (inactive) | 1.24 (inactive) | 0.354 (inactive) | -0.512 | -2.13 (inactive) | -0.598 (inactive) | -0.786 | -0.559 | 0.43 | -1.57 | -0.399 | -0.2 | 0.106 | 0.126 (inactive) | -0.56 | 0.835 | -0.248 (inactive)
8 | C=CCOC(=O)[C@H]1[C@@H]2C(=O)O[C@@H](c3ccccc3)[C@@H](c3ccccc3)N2[C@@H](c2ccc(OCCOC(=O)[C@H]3C[C@H]4C(=O)N5CCC[C@H]5C(=O)N4[C@H]3c3cccc(OCCO)c3)cc2)[C@]12C(=O)Nc1ccc(I)cc12 | -0.709 (inactive) | 1.72 | 0.491 (inactive) | 0.641 (inactive) | -2.53 (inactive) | 0.131 (inactive) | -0.0041 | -0.669 (inactive) | 0.165 (inactive) | 0.261 | -0.0113 | 0.199 | 0.144 | 0.817 | -0.452 | -0.0589 | -0.518 (inactive) | -0.855 | -0.122 | 0.9 (inactive)
9 | C[C@@H]1CC[C@H]2C(=O)O[C@H](COc3ccc(C(C)(C)C)cc3)CN2[C@H]1c1ccc(Br)cc1 | -0.425 (inactive) | -0.279 | 0.813 (inactive) | 0.538 (inactive) | -0.082 (inactive) | 0.343 (inactive) | -0.53 | 0.0709 (inactive) | -1.99 (inactive) | 0.568 | 1.29 | 0.0543 | 0.0624 | -0.232 | -0.0964 | -1.12 | -0.204 (inactive) | -0.132 | 0.621 | 1.19 (inactive)
